Experimental data from PubChem BioAssay (NCI).
The panel holds about 83,000 compounds, 20% with a hit somewhere; the sample as a whole holds those more often.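 In brief: 96-well plates, 48 h treatment, single concentration, percent growth endpoint.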 Values without a mark were called inactive. Active and inactive are the calls of the source. Rule for the calls: active = growth percent below 10; inactive = the rest.

Key:
Experiment in all cases: NCI-60 one-dose screen, 48 h (100 = growth as untreated, 0 = no growth, -100 = all killed)
Details in all cases: 10 µM unless noted
NCI-H23 lung = tested on: NCI-H23 lung
NCI-H226 lung = tested on: NCI-H226 lung
NCI-H322M lung = tested on: NCI-H322M lung
HOP-62 NSCLC = tested on: HOP-62 NSCLC
NCI-H460 lung = tested on: NCI-H460 lung
HOP-92 NSCLC = tested on: HOP-92 NSCLC
NCI-H522 lung = tested on: NCI-H522 lung
A549/ATCC NSCLC = tested on: A549/ATCC NSCLC
786-0 renal = tested on: 786-0 renal
COLO 205 colon = tested on: COLO 205 colon
DU-145 prostate = tested on: DU-145 prostate
K-562 leukemia = tested on: K-562 leukemia
MDA-MB-231 breast = tested on: MDA-MB-231 breast
RXF 393 renal = tested on: RXF 393 renal
SF-268 CNS = tested on: SF-268 CNS
SF-295 CNS = tested on: SF-295 CNS
SF-539 CNS = tested on: SF-539 CNS
UACC-257 melanoma = tested on: UACC-257 melanoma
M14 melanoma = tested on: M14 melanoma
MALME-3M melanoma = tested on: MALME-3M melanoma

| Structure (SMILES) | growth (NCI-H23 lung) | growth (NCI-H226 lung) | growth (NCI-H322M lung) | growth (HOP-62 NSCLC) | growth (NCI-H460 lung) | growth (HOP-92 NSCLC) | growth (NCI-H522 lung) | growth (A549/ATCC NSCLC) | growth (786-0 renal) | growth (COLO 205 colon) | growth (DU-145 prostate) | growth (K-562 leukemia) | growth (MDA-MB-231 breast) | growth (RXF 393 renal) | growth (SF-268 CNS) | growth (SF-295 CNS) | growth (SF-539 CNS) | growth (UACC-257 melanoma) | growth (M14 melanoma) | growth (MALME-3M melanoma) |
| --- | --- | --- | --- | --- | --- | --- | --- | --- | --- | --- | --- | --- | --- | --- | --- | --- | --- | --- | --- | --- |
| Cc1cc(N2CCN(c3ccnc4cc(Cl)ccc34)CC2)nc(N2CCOCC2)n1 | 84.4% | 88.6% | 95.3% | 91.9% | 96.7% | 66.2% | 85.3% | 89.4% | 97.8% | 73% | 88.1% | 55.9% | 64.1% | 80.6% | 87.4% | 81.1% | 96.6% | 88.6% | 87.2% | – |
| COc1cc(/C=C/C(=O)Nc2cccnc2Nc2ccc(F)cc2)cc(OC)c1OC | 99.6% | 99% | 107% | 103% | 112% | 74.8% | 48.9% | 70.1% | 92.8% | 113% | 110% | – | 93.5% | 108% | 102% | 94.2% | 95.2% | 62.9% | 103% | 110% |
| CC(=O)O[C@H]1C(=O)[C@@]2(C)[C@H]([C@H](OC(=O)c3ccccc3)[C@]3(O)C[C@H](OC(=O)[C@H](OC(=O)CCC(=O)OC4CCC(S/N=C(N)/N=C(\N)N(C)C)CC4)[C@@H](NC(=O)c4ccccc4)c4ccccc4)C(C)=C1C3(C)C)[C@]1(OC(C)=O)CO[C@@H]1C[C@@H]2O (some centres not stated) | 39.3% | 75.6% | 17.8% | 29.7% | 7.58% (active) | 54.9% | -25.7% (active) | 28.5% | 33.3% | -8.92% (active) | 0.0949% (active) | – | 22.8% | 10.6% | 38.1% | -10.5% (active) | -19.7% (active) | 58% | 30.1% | 66.8% |
| CCOc1ccc(C(C)=O)cc1NC(=O)c1cccc(-c2nnn(CC)n2)c1 | 42.6% | 59% | 49.1% | 36.8% | 12.1% | 42.5% | -38.3% (active) | 45% | 35.5% | -3.73% (active) | 16.7% | – | 47.9% | -1.89% (active) | 59% | 7.49% (active) | -16.7% (active) | 57.1% | 9.12% (active) | 47.2% |
| COc1cc(Nc2cc(C)nc(N3CCN(c4ccnc5cc(Cl)ccc45)CC3)n2)cc(OC)c1 | 9.55% (active) | 22.9% | 8.83% (active) | 10.1% | 2.55% (active) | 5.3% (active) | 9% (active) | 4.7% (active) | -13.1% (active) | -24.4% (active) | 2.17% (active) | 8.3% (active) | -35.1% (active) | 4.88% (active) | 15.1% | 0.307% (active) | -16.9% (active) | 49.2% | 4.43% (active) | – |
| Clc1ccc2nc3nc4ccc[nH]c4cc3c2c1 | 73.7% | 83.8% | 65.1% | 89.7% | 54.4% | 105% | 81.1% | 79.2% | 105% | 98.9% | 100% | – | 99.6% | 116% | 97.9% | 101% | 83.7% | 85.8% | 106% | 87.2% |
| O=[N+]([O-])c1ccc2c(c1)Cc1cc(F)ccc1-2 | 105% | 99.4% | 95.6% | 106% | 106% | 80.2% | 104% | 88.5% | 95.4% | 107% | 114% | – | 112% | 103% | 111% | 96.5% | 109% | 87.1% | 110% | 109% |
| CCOC(=O)C(C)(C#N)C1C=CCCC1 (configuration not stated) | 83.3% | 97.9% | 80.4% | 89.8% | 98.8% | 78.2% | 104% | 92.5% | 87% | 106% | 97.1% | – | 95.5% | 98.8% | 93.8% | 84.3% | 91.8% | 93.6% | 81.2% | 102% |
